Sampled rows, rich in hits. Any-hit rate of the full collection: about 3.5%.
FBW7 act: human FBW7 E3 ligase activation, primary screen. hit rate 0.13% among 650,000. AlphaScreen FBW7–phospho-cyclin E peptide binding, activator screen. AID 1259310. normalized activity (activation), % at 26.1 µM. Q969H0; in the data active = normalized activity above about 1.9%;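 also: purified mutant Fbw7 with reduced substrate affinity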
GPR151 ag: activators of human GPR151. Q8TDV0. activation, % at 11.2 µM. hit rate 1% among 650,000. AID 1508602. PathHunter beta-arrestin GPR151 cells, luminescence; in the data active = activation above about 4.9%;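 also: 0% = median of compound wells and 100% = cells with positive control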
Target sequence (Q8TDV0 whole entry, looked up): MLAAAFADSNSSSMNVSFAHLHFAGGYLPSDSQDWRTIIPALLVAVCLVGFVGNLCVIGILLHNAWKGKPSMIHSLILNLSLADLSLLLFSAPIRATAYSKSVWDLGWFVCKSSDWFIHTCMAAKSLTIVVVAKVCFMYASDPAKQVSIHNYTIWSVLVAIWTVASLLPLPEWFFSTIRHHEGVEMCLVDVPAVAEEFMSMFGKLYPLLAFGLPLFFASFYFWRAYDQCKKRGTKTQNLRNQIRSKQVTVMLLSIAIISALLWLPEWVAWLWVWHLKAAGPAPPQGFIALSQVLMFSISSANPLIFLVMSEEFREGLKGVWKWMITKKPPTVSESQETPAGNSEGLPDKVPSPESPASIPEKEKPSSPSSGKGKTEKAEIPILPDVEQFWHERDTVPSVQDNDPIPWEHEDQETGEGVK
MITF inh: inhibitors of human MITF; AlphaScreen MITF homodimerization, bead proximity signal; hit rate 0.91% among 650,000; AID 1259374; O75030; inhibition, % at 2.6 µM; in the data active = inhibition above about 50%;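 also: 0% = vehicle wells with protein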
TEAD-YAP block: TEAD-YAP interaction inhibition; HEK-TIYL cells, TEAD-Gal4/YAP UAS-luciferase luminescence; inhibition, % at 9.12 µM; hit rate 1.4% among 640,000; in the data active = inhibition above about 32%;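 also: 0% = median of test compound wells and 100% = reference inhibitor wells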
MITF inh conf: human MITF inhibition, confirmation; shares compounds with MITF inh; AlphaScreen MITF homodimerization, biotin/His-MITF beads; inhibition, % at 2.6 µM; hit rate 16% among 4,700; AID 1259372;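 active = inhibition above a cutoff derived from the DMSO control wells, cut at about 28% in these data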;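 also: 0% = MITF dimer wells with DMSO only; inhibitors lower the bead chemiluminescence by keeping MITF from dimerizing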
AlphaScreen DR: AlphaScreen optical interference, dose response counter-screen. AlphaScreen optical interference counterscreen, cell-free. IC50, µM. shares compounds with MITF inh. hit rate 6% among 480; call rule not given here
AlphaScreen intf2: AlphaScreen optical interference, counter-screen; LysRS AlphaScreen counterscreen, signal interference, triplicate; shares compounds with MITF inh; inhibition, % at 2.6 µM; hit rate 7.6% among 4,700;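 active = inhibition above a cutoff derived from the DMSO control wells, cut at about 30% in these data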
Starred values were filed as active, the others as inactive; . = no result given.

SMILES	FBW7 act	GPR151 ag	MITF inh	TEAD-YAP block	MITF inh conf	AlphaScreen intf2	others
CSc1ccc(CN2CCN(Cc3ccccc3)CC2)cc1	-0.6	1.4	53.8*	5.0	8.3	2.0
CCC(C)N1CCN(Cc2ccccc2F)CC1 (stereo not given)	-0.2	0.1	75.1*	-1.1	-1.6	0.3
O=C(Nc1ccc(Cl)cc1C(=O)c1ccccc1)c1ccc(-c2ccccc2)cc1	0.0	1.7	-1.9	4.4	.	.
CCc1ccc(CN2CCN(Cc3ccc(CC)cc3)CC2)cc1	-0.2	0.5	67.3*	8.0	2.9	4.0
C[n+]1ccc(-c2cc[n+](C)cc2)cc1	-0.3	1.7	64.7*	5.5	5.6	13.2
CC(=O)Nc1ccc(S(=O)(=O)N2CC3CC(C2)c2cccc(=O)n2C3)cc1 (stereo not given)	-0.1	0.7	-9.9	-7.9	.	.
CN1C2CCC1CC(OC(=O)c1ccccc1)C2 (stereo not given)	0.7	-1.6	-5.1	-1.2	.	.
Cc1cccc(CN2CCN(C(=O)COc3ccc(Br)cc3)CC2)c1	0.1	1.2	39.7	13.9	.	.
Cc1ccc(N2C(=O)CC(=O)NC2=O)cc1	-0.1	-0.9	82.5*	-1.2	-2.5	3.9
C1COCCOCCOCCOCCO1.C1COCCOCCOCCOCCO1.[Cl-].[Cs+].[O]=[Cr](=[O])=[O]	0.1	2.0	57.3*	-3.1	19.4	7.3
COc1ccc2[nH]c(C)c(CCNCc3cccc(OC)c3OC)c2c1	0.1	0.7	51.9*	12.6	3.1	6.1
COc1ccc(CN2CCN(Cc3ccccc3C)CC2)cc1	-0.1	0.8	74.9*	-6.6	-2.6	10.1
COc1ccccc1CCNCc1ccccc1OC	0.0	-0.4	52.4*	-6.8	2.0	-7.7
COC(=O)c1ccc(CC(C(=O)c2ccccc2)N(C)C)cc1 (stereo not given)	0.0	-0.3	12.7	-28.7	.	.
Cc1cccc(OCC(=O)N2CCN(Cc3ccc(Br)cc3)CC2)c1	0.0	1.7	70.3*	7.1	11.3	9.0
CNC(=O)O/N=C(/C)c1ccc(OC)cc1OC	0.0	2.4	-9.8	-1.5	.	.
CCOc1ccc(CN(CCc2ccc3c(c2)OCO3)Cc2ccccc2)cc1	0.2	1.8	15.1	-3.5	.	.
O=C(COc1ccccc1)N1CCN(Cc2cccc(Cl)c2)CC1	-0.2	-0.8	50.0	5.1	.	.
COc1ccc(CN2CCN(Cc3ccccc3)CC2)c(OC)c1	-0.5	-1.1	67.0*	3.7	8.2	12.8
CCc1ccccc1NC(=O)CCc1nc(C2=CCN(C)CC2)no1	0.1	-0.3	3.1	-0.9	.	.
Cc1cc(C)[n+](-c2ccccc2)c2[nH]c(=O)[nH]c(=O)c12	0.9	1.8	8.1	-5.1	.	.
CCC(C)N1CCN(Cc2ccccc2)CC1 (stereo not given)	0.0	0.3	65.7*	11.1	-3.9	-8.2
COc1ccc(CN2CCN(C(C)C)CC2)c(OC)c1	0.1	-0.2	71.2*	2.3	6.6	16.3
COc1cc(CN2CCN(c3ccccc3OC)CC2)ccc1O	-0.1	-0.1	25.9	-0.4	.	.
Cc1ccccc1CN1CCN(Cc2ccc([N+](=O)[O-])cc2)CC1	-0.4	0.3	63.4*	0.9	-0.1	2.4
SMILES	FBW7 act	GPR151 ag	MITF inh	TEAD-YAP block	MITF inh conf	AlphaScreen intf2	others
COc1cccc(CN2CCN(Cc3cccc(C)c3)CC2)c1	-0.2	0.2	74.4*	-4.9	3.4	1.2
CCC(CC)N1CCN(Cc2cccc(F)c2)CC1	0.6	-0.8	73.1*	-5.0	-8.4	-5.4
O=C(O)COc1cc(Cl)c(Cl)cc1Cl	-0.1	1.7	3.7	-4.2	.	.
O=C(Cc1noc2ccccc12)N1CCN(Cc2nc3ccccc3[nH]2)CC1	-0.4	2.3	77.5*	4.2	5.2	16.8
Fc1cccc(CN2CCN(Cc3cccc(F)c3)CC2)c1	-0.2	0.1	67.7*	-1.8	-2.3	-6.2
COc1ccc(CN2CCN(Cc3ccc(F)cc3)CC2)cc1	-0.2	0.2	77.9*	-0.7	0.3	12.4
COc1cccc(CN2CCN(C)C(CCO)C2)c1OC (stereo not given)	0.3	-0.5	-9.7	-9.2	.	.
CN1CCN(CCC(=O)OC2CC3CCC(C2)N3C)CC1 (stereo not given)	0.1	1.0	8.8	4.5	.	.
CN1CCN(Cc2ccc(C(F)(F)F)cc2)CC1	0.0	-0.3	56.3*	0.9	-0.3	3.0
CCc1ccc(CN2CCN(Cc3ccccc3C)CC2)cc1	-0.2	1.5	65.0*	4.2	3.1	10.9
Fc1ccc(CN2CCN(Cc3ccc(F)cc3)CC2)cc1	0.1	-0.5	74.5*	4.5	8.9	-7.3
Cc1ccc(N/C(N)=N/[N+](=O)[O-])cc1NC(=O)c1ccoc1	-0.1	-1.3	3.0	13.7	.	.

Compound activity as filed in PubChem.
